Source: PubChem BioAssay
FAS TE block: inhibitors of human fatty acid synthase thioesterase domain; recombinant FAS-TE, OMFH fluorogenic substrate, fluorescence endpoint; P49327; inhibition, % at 15 µM; 360,000 compounds, 0.67% hits;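 active = compounds whose normalised, plate-corrected inhibition of enzyme fluorescence in the single-dose primary screen is 50% or more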;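 also: 0% = DMSO with enzyme and 100% = substrate without enzyme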
Target sequence (P49327 whole entry, looked up, the tested form may be a part): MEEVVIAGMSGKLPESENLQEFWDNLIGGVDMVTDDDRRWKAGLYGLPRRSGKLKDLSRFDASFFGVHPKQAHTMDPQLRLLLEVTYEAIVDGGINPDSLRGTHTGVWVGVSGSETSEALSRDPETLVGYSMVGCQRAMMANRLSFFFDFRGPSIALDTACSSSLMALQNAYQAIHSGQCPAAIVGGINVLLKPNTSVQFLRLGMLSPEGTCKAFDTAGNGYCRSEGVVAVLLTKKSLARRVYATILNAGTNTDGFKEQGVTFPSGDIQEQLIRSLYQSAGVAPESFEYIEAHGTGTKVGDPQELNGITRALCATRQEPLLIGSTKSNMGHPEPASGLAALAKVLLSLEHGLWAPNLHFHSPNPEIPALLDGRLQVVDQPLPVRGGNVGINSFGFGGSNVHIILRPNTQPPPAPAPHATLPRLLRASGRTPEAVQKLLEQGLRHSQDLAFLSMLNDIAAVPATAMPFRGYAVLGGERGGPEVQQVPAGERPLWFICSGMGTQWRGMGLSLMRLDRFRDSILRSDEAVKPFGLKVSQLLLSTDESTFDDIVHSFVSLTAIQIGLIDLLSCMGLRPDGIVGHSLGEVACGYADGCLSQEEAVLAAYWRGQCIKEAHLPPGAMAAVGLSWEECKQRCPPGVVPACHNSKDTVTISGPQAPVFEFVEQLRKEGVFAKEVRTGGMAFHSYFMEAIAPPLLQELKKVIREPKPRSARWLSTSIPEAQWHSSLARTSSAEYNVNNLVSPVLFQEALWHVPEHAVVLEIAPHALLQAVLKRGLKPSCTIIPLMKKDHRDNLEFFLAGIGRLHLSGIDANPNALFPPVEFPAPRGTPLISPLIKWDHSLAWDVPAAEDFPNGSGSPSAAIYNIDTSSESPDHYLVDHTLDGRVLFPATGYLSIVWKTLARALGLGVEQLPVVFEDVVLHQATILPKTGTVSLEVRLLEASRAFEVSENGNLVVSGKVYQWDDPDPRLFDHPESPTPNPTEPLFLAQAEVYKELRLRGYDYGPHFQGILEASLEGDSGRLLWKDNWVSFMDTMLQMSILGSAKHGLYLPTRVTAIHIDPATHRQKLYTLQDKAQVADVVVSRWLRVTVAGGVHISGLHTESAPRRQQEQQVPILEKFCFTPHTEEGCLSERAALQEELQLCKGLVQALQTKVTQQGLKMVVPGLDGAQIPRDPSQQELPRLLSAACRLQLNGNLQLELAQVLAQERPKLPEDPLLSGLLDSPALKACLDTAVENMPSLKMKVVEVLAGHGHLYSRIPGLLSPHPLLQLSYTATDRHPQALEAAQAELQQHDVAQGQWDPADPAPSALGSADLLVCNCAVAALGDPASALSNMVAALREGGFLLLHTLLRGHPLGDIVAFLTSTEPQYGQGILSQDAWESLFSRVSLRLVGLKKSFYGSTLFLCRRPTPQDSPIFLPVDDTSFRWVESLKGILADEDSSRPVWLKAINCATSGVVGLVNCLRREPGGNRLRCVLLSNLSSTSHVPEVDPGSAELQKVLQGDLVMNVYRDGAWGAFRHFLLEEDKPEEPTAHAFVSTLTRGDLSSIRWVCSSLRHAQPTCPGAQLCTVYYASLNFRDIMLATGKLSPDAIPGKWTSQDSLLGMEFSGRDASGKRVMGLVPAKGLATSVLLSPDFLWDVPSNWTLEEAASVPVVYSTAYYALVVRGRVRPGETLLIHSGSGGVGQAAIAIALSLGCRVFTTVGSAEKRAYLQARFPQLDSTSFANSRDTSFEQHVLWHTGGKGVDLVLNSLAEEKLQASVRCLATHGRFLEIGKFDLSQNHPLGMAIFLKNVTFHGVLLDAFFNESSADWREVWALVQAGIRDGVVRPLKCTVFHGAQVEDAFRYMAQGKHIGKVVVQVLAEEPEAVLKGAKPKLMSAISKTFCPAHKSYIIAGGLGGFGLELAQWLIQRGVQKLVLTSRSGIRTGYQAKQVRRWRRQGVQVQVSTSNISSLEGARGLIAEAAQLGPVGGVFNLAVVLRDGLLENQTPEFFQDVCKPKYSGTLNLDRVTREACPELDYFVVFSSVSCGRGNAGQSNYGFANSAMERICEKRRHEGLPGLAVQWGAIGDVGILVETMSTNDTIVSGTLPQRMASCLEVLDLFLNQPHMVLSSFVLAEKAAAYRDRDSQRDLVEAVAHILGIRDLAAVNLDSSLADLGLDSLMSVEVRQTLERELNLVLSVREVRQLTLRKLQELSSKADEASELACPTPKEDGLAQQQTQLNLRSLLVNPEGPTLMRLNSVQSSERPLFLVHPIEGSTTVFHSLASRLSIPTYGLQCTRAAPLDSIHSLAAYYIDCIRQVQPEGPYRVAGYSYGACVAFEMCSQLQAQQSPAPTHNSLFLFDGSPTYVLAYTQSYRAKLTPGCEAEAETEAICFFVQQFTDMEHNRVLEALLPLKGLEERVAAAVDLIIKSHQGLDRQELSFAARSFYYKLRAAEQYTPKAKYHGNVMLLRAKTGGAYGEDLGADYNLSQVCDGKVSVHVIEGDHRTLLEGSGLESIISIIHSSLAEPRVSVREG
aDG glyco act: alpha-DG glycosylation activation. Pro5-aDG cells, alpha-DG glycosylation AlphaScreen (IIH6); 0% Pro5, 100% B10-LARGE cell signal. activation, % at 10 µM. 360,000 compounds, 0.22% hits. AID 624168;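 active = activation of at least 8% versus controls, or a plate z-score of at least 8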;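 also: Pro5 are CHO cells carrying HIG-tagged alpha-DG that lacks glycosylation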
ADAM10 inh: inhibits human ADAM10. O14672. recombinant ADAM10, EDANS/DABCYL FRET peptide cleavage, 3 h. inhibition, % at 7 µM. 370,000 compounds, 0.62% hits. AID 720582;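 active = inhibition above a per-campaign cutoff equal to the mean of compounds falling between control-based bounds plus 3 SD, cut at about 20% in these data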;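 also: 0% = DMSO wells while the 100% control is not disclosed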
ADAM17 inh: inhibitors of human ADAM17. P78536. recombinant ADAM17, EDANS/DABCYL FRET peptide cleavage. 370,000 compounds, 0.83% hits. AID 720648. inhibition, % at 6.95 µM;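 active = inhibition above the mean of compounds lying between control limits plus 3 SD, set per campaign, cut at about 8.5% in these data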;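 also: 0% = DMSO-only wells as the low control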
GRIN3A LBD mod: modulates the human NR3A ligand-binding domain; 340,000 compounds, 2.5% hits; NR3A LBD differential scanning fluorimetry, Tm shift; 0% = protein alone, 100% = glycine-bound protein; Tm shift relative to glycine control, % at 25 µM;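 active = melting temperature shift of at least 10% of the positive control shift, at one fixed dose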
Starred values were filed as active, the others as inactive. An excerpt weighted towards active compounds, which were near 4% of everything screened.

Results for CC(=O)c1cccc(NC(=O)c2ccc(Br)o2)c1 ?
FAS TE block: -3; aDG glyco act: 0; ADAM10 inh: 1; ADAM17 inh: -5; GRIN3A LBD mod: -2

How did COc1ccc(CCNc2ccc(C(CC(N)=O)NC(=O)Cc3cccc4ccccc34)cc2[N+](=O)[O-])cc1 (configuration not stated) do in these assays?
FAS TE block: -3; aDG glyco act: 0; ADAM10 inh: -4; ADAM17 inh: -6; GRIN3A LBD mod: -10

How did O=C(Nc1ccsn1)c1ccc(Cl)cc1Cl do in these assays?
FAS TE block: -4; aDG glyco act: 0; ADAM10 inh: -2; ADAM17 inh: -6; GRIN3A LBD mod: 10*

Results for NS(=O)(=O)c1ccc(NC(=O)/C=C/c2cn(-c3ccccc3)nc2-c2cccc(Cl)c2)cc1 ?
FAS TE block: 8; aDG glyco act: 0; ADAM10 inh: -6; ADAM17 inh: -4; GRIN3A LBD mod: 31*

What do the screens show for `CC1CCC2(CC1)NC(=O)N(CC(=O)Nc1ccc3[nH]c(=O)[nH]c3c1)C2=O` (configuration not stated)?
FAS TE block: -9; aDG glyco act: 0; ADAM10 inh: -23; ADAM17 inh: 0; GRIN3A LBD mod: 19*

What do the screens show for `CCNC(=O)NC(=O)C(C)OC(=O)c1oc2ccc(OC)cc2c1C` (configuration not stated)?
FAS TE block: -6; aDG glyco act: 0; ADAM10 inh: -53; ADAM17 inh: -14; GRIN3A LBD mod: 0

What do the screens show for `Cn1cc(C(=O)N/N=C/c2ccc3c(c2)OCO3)c2ccccc21`?
FAS TE block: 6; aDG glyco act: 0; ADAM10 inh: -11; ADAM17 inh: -3; GRIN3A LBD mod: 3

What do the screens show for `Cc1sc2ncnc(Nc3ccc(O)cc3)c2c1C`?
FAS TE block: -4; aDG glyco act: 0; ADAM10 inh: -3; ADAM17 inh: -10; GRIN3A LBD mod: 2

Results for O=C(O)C(c1ccccc1)N1C(=O)/C(=C\c2ccc(-c3ccccc3Cl)o2)SC1=S (configuration not stated) ?
FAS TE block: 40; aDG glyco act: 0; ADAM10 inh: -1; ADAM17 inh: -1; GRIN3A LBD mod: 31*

What do the screens show for `O=C(Nc1ccc(NC(=O)c2cccs2)cc1)c1ccc2c(c1)OCO2`?
FAS TE block: -2; aDG glyco act: 0; ADAM10 inh: -6; ADAM17 inh: -7; GRIN3A LBD mod: 14*

What do the screens show for `O=S(=O)(c1ccccc1)c1cnc(-c2ccccc2)nc1N1CCCC1`?
FAS TE block: 13; aDG glyco act: 0; ADAM10 inh: -4; ADAM17 inh: 2; GRIN3A LBD mod: -1

What do the screens show for `C=CCOc1ccc(/C=C/C(=O)OCC(=O)NCCCc2ccccc2)cc1`?
FAS TE block: 8; aDG glyco act: 0; ADAM10 inh: -5; ADAM17 inh: -2; GRIN3A LBD mod: 15*

Results for CCc1ccc(NC(=S)N(Cc2ccc(Cl)cc2)Cc2ccc(C(=O)O)cc2)cc1 ?
FAS TE block: 27; aDG glyco act: 0; ADAM10 inh: -3; ADAM17 inh: 3; GRIN3A LBD mod: -10

What do the screens show for `NC(=O)c1ccc(-c2noc(-c3ccccc3F)n2)cc1`?
FAS TE block: -10; aDG glyco act: 0; ADAM10 inh: -5; ADAM17 inh: -4; GRIN3A LBD mod: -2

Results for Cc1ccc(S(=O)(=O)N/N=C/c2c(F)cccc2Cl)cc1 ?
FAS TE block: -8; aDG glyco act: 0; ADAM10 inh: 0; ADAM17 inh: 2; GRIN3A LBD mod: -1

What do the screens show for `O/C(=C\c1nc2ccccc2nc1/C=C(\O)c1ccccc1)c1ccccc1`?
FAS TE block: -12; aDG glyco act: 1; GRIN3A LBD mod: 22*

Results for Cc1c(C(=O)Nc2ccc(C(F)(F)F)cc2)sc2ncn(CC(=O)N3CCN(c4ccccn4)CC3)c(=O)c12 ?
FAS TE block: 19; aDG glyco act: 0; ADAM10 inh: -6; ADAM17 inh: -5; GRIN3A LBD mod: 23*

What do the screens show for `O=C(Nc1ccc2ccccc2c1)c1cccnc1`?
FAS TE block: -1; aDG glyco act: 0; ADAM10 inh: -3; ADAM17 inh: -3; GRIN3A LBD mod: -5

Results for O=[N+]([O-])c1ccc(N/N=C/c2cccnc2)cc1 ?
FAS TE block: 7; aDG glyco act: 0; ADAM10 inh: 11; ADAM17 inh: 0; GRIN3A LBD mod: 12*

Results for Cc1ccc(Nc2nc(N)c3ccccc3n2)cc1Cl ?
FAS TE block: 22; aDG glyco act: 0; ADAM10 inh: -28; ADAM17 inh: -11; GRIN3A LBD mod: 39*

What do the screens show for `O=C(NCc1csc2ccc(Cl)cc12)Nc1cccc2ccccc12`?
FAS TE block: 8; aDG glyco act: 0; ADAM10 inh: -7; ADAM17 inh: -4; GRIN3A LBD mod: 2

How did O=C(CNC(=O)c1ccncc1)N/N=C/c1cc(Br)ccc1O do in these assays?
FAS TE block: -1; aDG glyco act: 0; ADAM10 inh: -31; ADAM17 inh: -12; GRIN3A LBD mod: -1

What do the screens show for `C#CCOCCOCCOCCNc1nc(N2CCN(C(=O)CCCCCCCCCCNC(=O)[C@H]([C@@H](C)CC)n3cc(CCCCCN)nn3)CC2)nc(N2CCN(C(=O)CCCCCCCCCCNC(=O)[C@H](CCCCN)n3cc(CCCC(=O)O)nn3)CC2)n1`?
FAS TE block: -13; aDG glyco act: 0; GRIN3A LBD mod: 22*

What do the screens show for `CCc1cccc(CC)c1NC(=O)COC(=O)c1cccc(S(=O)(=O)N2CCc3ccccc3C2)c1`?
FAS TE block: -14; aDG glyco act: 0; ADAM10 inh: -3; ADAM17 inh: 0; GRIN3A LBD mod: -2

What do the screens show for `Cc1ccc2[nH]c3c(c2c1)CN(C(=O)CN1CCN(c2ccccn2)CC1)CC3`?
FAS TE block: -2; aDG glyco act: 0; ADAM10 inh: -24; ADAM17 inh: -6; GRIN3A LBD mod: 1

What do the screens show for `CCCC(O)(CCC)C(=O)NN1CCCCC1`?
FAS TE block: -8; aDG glyco act: 0; GRIN3A LBD mod: 27*

What do the screens show for `CCc1ccc(C(=O)COc2ccc(NC(C)=O)cc2)cc1`?
FAS TE block: -6; aDG glyco act: 0; ADAM10 inh: 2; ADAM17 inh: -5; GRIN3A LBD mod: 3

Results for Cc1cccc2sc(N(CCN(C)C)C(=O)c3cc(Cl)sc3Cl)nc12 ?
FAS TE block: 13; aDG glyco act: 0; ADAM10 inh: -3; ADAM17 inh: -5; GRIN3A LBD mod: 11*

What do the screens show for `CCc1cccc(CC)c1NC(=O)C1SC(=Nc2ccccc2C)C(c2nc3ccccc3s2)=C1N` (configuration not stated)?
FAS TE block: 14; aDG glyco act: 3; ADAM10 inh: 22*; ADAM17 inh: 8; GRIN3A LBD mod: 19*

How did COc1ccc(NC(=O)Nc2cc(C)ccc2OC)cc1 do in these assays?
FAS TE block: 2; aDG glyco act: 1; ADAM10 inh: 2; ADAM17 inh: 0; GRIN3A LBD mod: -23
